Measurements taken from the supplement of paper PMC10849652.
Of roughly 7,900 targets only a part is listed; those with a hit were picked by preference. About 0.6% of all pairs of compound and target were hits.

Assays:
Experiment in all cases: log2 fold change, soluble protein after heating vs DMSO (PISA); higher = thermal stabilisation; K562 cells, 10 uM, 30 min; active = over 0.2 and 3.5 SD of the protein, either way, in both replicates (recomputed)
[1] = compound: C[C@@H]1COCCN1C2=NC(=NC(=C2)C3(CC3)S(=O)(=O)C)C4=C5C=CNC5=CC=C4
Method in brief: (§1)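 K562 cells at 2×10^6 cells/mL were exposed to 10 μM compound for 30 min, then aliquots were heated for 3 min across 48°C-58°C, pooled, and extracted in PBS containing 0.5% NP-40 at 4°C. The supernatant after 21,000xg for 90 min was taken as soluble protein and measured by TMTpro 16plex LC-MS/MS with channel sums equalised. Thermal stability is reported relative to control samples, with values from duplicates. Fold changes are given on a log2 scale.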

tozasertib = compound: Cc1cc(Nc2cc(N3CCN(C)CC3)nc(Sc3ccc(NC(=O)C4CC4)cc3)n2)n[nH]1 [tozasertib]
Method in brief: as §1

[2] = compound: CS(=O)(=O)c1ccc(-c2cnc(N)c(C(=O)Nc3ccccc3)n2)cc1
Method in brief: as §1

[3] = compound: C[C@H](C1=CC=C(C=C1)C(=O)NC2=C3C=CNC3=NC=C2)N
Method in brief: as §1

duvelisib = compound: C[C@H](Nc1ncnc2nc[nH]c12)c1cc2cccc(Cl)c2c(=O)n1-c1ccccc1 [duvelisib]
Method in brief: as §1

gandotinib = compound: Cc1cc(Nc2cc(CN3CCOCC3)c3nc(C)c(Cc4ccc(Cl)cc4F)n3n2)n[nH]1 [gandotinib]
Method in brief: as §1

[4] = compound: Cc1cc(SCc2sc(-c3ccc(C(F)(F)F)cc3)nc2C)ccc1OCC(=O)O
Method in brief: as §1

ispinesib = compound: Cc1ccc(C(=O)N(CCCN)[C@@H](c2nc3cc(Cl)ccc3c(=O)n2Cc2ccccc2)C(C)C)cc1 [ispinesib]
Method in brief: as §1

crizotinib = compound: C[C@@H](Oc1cc(-c2cnn(C3CCNCC3)c2)cnc1N)c1c(Cl)ccc(F)c1Cl [crizotinib]
Method in brief: as §1

doramapimod = compound: Cc1ccc(-n2nc(C(C)(C)C)cc2NC(=O)Nc2ccc(OCCN3CCOCC3)c3ccccc23)cc1 [doramapimod]
Method in brief: as §1

Measured: log2 fold change

UTP20 (UniProt O75691)
inactive: [1] -0.379 | tozasertib 0.021

TSPAN13 (UniProt O95857)
inactive: [2] -0.055 | [1] 0.4 | [3] -0.17 | duvelisib 0.045 | gandotinib -0.05 | tozasertib -0.06 | [4] -0.124 | ispinesib -0.03

UBIAD1 (UniProt Q9Y5Z9)
Chain of UniProt Q9Y5Z9 (Q9Y5Z9 whole entry, looked up): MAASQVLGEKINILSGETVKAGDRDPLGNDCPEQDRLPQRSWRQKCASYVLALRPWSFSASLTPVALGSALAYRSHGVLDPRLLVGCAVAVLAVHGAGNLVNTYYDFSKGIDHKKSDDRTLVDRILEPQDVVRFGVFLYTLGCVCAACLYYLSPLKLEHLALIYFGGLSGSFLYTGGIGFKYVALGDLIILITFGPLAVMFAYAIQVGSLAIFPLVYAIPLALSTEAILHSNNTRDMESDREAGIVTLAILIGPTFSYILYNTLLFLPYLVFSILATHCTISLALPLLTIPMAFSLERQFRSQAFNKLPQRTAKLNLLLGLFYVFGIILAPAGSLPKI
inactive: [2] 0.107 | crizotinib 0.024 | [3] 0.001 | duvelisib 0.021 | gandotinib 0.069 | tozasertib -0.019 | [4] 0.004 | doramapimod -0.1 | ispinesib -0.117

WDR4 isoform 3 (UniProt P57081)
Chain of UniProt P57081 (P57081 whole entry, looked up): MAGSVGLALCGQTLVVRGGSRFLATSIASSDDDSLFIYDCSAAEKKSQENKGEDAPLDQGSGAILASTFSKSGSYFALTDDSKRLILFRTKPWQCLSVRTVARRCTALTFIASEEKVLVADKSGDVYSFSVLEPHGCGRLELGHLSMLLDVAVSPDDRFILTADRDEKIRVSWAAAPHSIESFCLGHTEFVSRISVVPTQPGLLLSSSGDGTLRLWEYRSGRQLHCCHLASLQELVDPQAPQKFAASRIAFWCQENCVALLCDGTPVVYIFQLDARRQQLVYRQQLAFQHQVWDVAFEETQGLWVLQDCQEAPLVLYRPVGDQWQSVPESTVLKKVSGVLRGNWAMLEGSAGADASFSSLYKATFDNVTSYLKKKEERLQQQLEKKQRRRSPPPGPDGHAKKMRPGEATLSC
inactive: [2] 0.074 | [1] 0.125 | gandotinib -0.247

WDR75 (UniProt Q8IWA0)
inactive: crizotinib -0.07 | [1] -0.03 | [3] 0.185 | duvelisib -0.082 | tozasertib -0.2 | [4] 0.112 | doramapimod 0.145 | ispinesib -0.219

TMEM104 (UniProt Q8NE00)
inactive: crizotinib -0.145 | [1] 0.012 | [3] 0.009 | duvelisib 0.129 | gandotinib -0.087 | [4] -0.049 | doramapimod 0.112 | ispinesib -0.34

TMEM268 isoform 3 (UniProt Q5VZI3)
Chain of UniProt Q5VZI3 (Q5VZI3 whole entry, looked up): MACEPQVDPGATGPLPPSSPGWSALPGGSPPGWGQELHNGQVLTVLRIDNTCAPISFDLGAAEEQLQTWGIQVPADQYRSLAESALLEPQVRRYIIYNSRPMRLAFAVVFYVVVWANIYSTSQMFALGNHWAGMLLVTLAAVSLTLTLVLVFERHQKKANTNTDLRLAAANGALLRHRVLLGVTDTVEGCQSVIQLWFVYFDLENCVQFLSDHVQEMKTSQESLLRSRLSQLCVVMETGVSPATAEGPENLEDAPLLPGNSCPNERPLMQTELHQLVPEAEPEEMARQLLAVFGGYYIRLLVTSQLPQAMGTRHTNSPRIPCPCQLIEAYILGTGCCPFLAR
inactive: [2] -0.146 | [1] -0.308 | [3] -0.078 | duvelisib 0.371 | gandotinib 0.124 | tozasertib -0.073 | [4] -0.063 | ispinesib -0.227

UBAP2L (UniProt F8W726)
inactive: gandotinib -0.072 | tozasertib -0.003

TRIM44 (UniProt Q96DX7)
Chain of UniProt Q96DX7 (Q96DX7 whole entry, looked up): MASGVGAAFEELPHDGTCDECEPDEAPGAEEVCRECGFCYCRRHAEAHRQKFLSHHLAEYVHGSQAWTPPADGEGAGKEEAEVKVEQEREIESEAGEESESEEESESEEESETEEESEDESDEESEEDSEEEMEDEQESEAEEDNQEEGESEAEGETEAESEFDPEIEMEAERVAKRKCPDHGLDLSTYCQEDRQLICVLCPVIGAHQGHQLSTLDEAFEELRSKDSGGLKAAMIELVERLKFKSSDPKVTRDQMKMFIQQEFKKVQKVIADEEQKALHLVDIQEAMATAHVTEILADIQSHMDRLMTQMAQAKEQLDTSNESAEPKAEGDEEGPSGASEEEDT
inactive: [2] 0.013 | crizotinib 0.083 | [3] -0.059 | duvelisib 0.063 | gandotinib 0.045 | tozasertib 0.022 | [4] 0.024 | doramapimod -0.004 | ispinesib 0.03

TXNRD1 isoform 7 (UniProt Q16881)
inactive: [2] 0.075 | [1] -0.026 | duvelisib -0.049 | gandotinib 0.125 | [4] -0.015

VPS72 isoform 2 (UniProt Q15906)
inactive: [2] -0.041 | [1] 0.093 | [3] 0.196 | duvelisib -0.021 | tozasertib 0.007 | [4] -0.021 | ispinesib 0.218

TTC26
inactive: tozasertib -0.11 | ispinesib 0.105

TRPT1 isoform 4 (UniProt Q86TN4)
inactive: [2] -0.176 | crizotinib -0.011 | doramapimod 0.013 | ispinesib -0.105

TMEM219 (UniProt Q86XT9)
inactive: [2] 0.049 | [1] -0.036 | [3] 0.114 | duvelisib -0.163 | gandotinib 0.034 | tozasertib -0.055 | [4] -0.241

XIAP (UniProt P98170)
Chain of UniProt P98170 (P98170 whole entry, looked up): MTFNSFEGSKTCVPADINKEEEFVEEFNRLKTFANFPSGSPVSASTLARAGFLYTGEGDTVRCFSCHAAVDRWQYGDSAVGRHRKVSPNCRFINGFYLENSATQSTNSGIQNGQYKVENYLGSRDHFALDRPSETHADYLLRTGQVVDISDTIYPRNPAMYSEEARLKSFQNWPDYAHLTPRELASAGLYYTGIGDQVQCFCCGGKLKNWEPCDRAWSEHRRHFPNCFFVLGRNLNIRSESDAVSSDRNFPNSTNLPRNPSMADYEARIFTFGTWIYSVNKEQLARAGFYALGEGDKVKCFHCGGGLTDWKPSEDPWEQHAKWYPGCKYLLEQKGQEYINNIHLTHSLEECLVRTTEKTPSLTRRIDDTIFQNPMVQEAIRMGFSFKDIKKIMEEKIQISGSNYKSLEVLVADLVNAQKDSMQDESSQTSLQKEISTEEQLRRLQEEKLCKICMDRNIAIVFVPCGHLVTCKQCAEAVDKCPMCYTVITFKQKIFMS
inactive: [2] 0.125 | [1] 0.092 | [3] -0.09 | duvelisib 0.068 | gandotinib 0.061 | tozasertib -0.01 | [4] -0.036

TVP23C (UniProt Q96ET8)
inactive: [3] 0.03 | duvelisib -0.065 | gandotinib -0.016 | tozasertib -0.028 | [4] -0.092

WARS1 (UniProt G3V227)
inactive: [1] -0.024 | [3] 0.147 | duvelisib -0.011 | tozasertib -0.016 | [4] -0.015

U2AF1L5 (UniProt P0DN76)
inactive: crizotinib -0.105 | duvelisib -0.014 | tozasertib -0.025 | [4] 0.023 | doramapimod -0.1

XAB2 (UniProt Q9HCS7)
active: crizotinib -0.69
inactive: [1] -0.223 | duvelisib -0.146 | [4] 0.013 | doramapimod -0.035 | ispinesib -0.223

UNC119B (UniProt A6NIH7)
active: ispinesib 0.527
inactive: [2] 0.026 | crizotinib -0.08 | [3] 0.039 | duvelisib 0.178 | gandotinib 0.034 | tozasertib -0.019 | [4] -0.064 | doramapimod 0.263

TUBA4A (UniProt C9JJQ8)
inactive: [2] 0.009 | crizotinib -0.019 | [3] -0.159 | duvelisib 0.19 | tozasertib 0.001 | [4] 0.108 | doramapimod -0.046

WARS1 (UniProt G3V277)
inactive: [2] -0.009 | crizotinib -0.001 | gandotinib -0.218 | tozasertib -0.206 | doramapimod 0.029

TRIM23 (UniProt P36406)
inactive: [2] 0.143 | crizotinib 0.152 | [3] -0.122 | duvelisib 0.008 | gandotinib 0.128 | tozasertib -0.135 | [4] 0.001 | doramapimod -0.043 | ispinesib 0.115

UBE2J2 isoform 3 (UniProt Q8N2K1)
inactive: [2] 0.252 | [1] -0.076 | [3] -0.365 | duvelisib 0.101 | gandotinib 0.028 | tozasertib -0.094 | [4] -0.01

VWA3B isoform 6 (UniProt Q502W6)
Chain of UniProt Q502W6 (Q502W6 whole entry, looked up): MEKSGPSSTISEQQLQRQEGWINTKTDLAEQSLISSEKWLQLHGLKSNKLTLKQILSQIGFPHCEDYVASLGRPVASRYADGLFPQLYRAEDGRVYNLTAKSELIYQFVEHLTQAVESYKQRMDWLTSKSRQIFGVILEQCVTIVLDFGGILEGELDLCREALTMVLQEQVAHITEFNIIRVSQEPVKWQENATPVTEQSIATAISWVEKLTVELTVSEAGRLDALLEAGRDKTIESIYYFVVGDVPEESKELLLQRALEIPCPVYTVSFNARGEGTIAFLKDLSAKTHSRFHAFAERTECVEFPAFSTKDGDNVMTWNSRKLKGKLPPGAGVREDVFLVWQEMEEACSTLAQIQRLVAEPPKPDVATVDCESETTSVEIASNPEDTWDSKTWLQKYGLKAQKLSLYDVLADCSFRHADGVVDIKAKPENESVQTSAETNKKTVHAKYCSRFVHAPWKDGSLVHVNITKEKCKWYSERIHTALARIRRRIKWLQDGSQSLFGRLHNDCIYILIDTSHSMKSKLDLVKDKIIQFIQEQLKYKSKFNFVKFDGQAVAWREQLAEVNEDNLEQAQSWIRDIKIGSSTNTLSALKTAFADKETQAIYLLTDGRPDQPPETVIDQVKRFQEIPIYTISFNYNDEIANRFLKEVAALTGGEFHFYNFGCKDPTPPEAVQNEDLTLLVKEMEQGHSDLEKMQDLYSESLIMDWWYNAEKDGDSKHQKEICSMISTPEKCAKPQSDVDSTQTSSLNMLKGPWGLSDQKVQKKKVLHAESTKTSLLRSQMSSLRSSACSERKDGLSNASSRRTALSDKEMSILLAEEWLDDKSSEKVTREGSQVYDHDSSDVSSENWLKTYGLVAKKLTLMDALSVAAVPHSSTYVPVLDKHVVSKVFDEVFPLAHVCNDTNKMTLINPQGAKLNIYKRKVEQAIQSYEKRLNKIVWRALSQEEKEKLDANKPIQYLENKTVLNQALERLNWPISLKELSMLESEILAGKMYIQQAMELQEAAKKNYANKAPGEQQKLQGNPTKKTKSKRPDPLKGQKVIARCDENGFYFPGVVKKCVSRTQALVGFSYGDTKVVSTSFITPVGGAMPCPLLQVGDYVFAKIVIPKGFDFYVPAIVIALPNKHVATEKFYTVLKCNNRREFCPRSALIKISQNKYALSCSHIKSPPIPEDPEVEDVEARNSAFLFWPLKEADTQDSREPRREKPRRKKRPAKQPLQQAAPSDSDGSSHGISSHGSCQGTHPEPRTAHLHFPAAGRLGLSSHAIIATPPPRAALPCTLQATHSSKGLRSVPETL
inactive: crizotinib -0.012 | [1] 0.074 | [3] 0.045 | duvelisib 0.337 | gandotinib -0.08 | tozasertib 0.028 | [4] 0.172 | doramapimod 0.079 | ispinesib -0.266

VDAC1 (UniProt C9JI87)
inactive: [2] 0.017 | [1] -0.195 | [3] 0.275 | duvelisib 0.09 | [4] -0.281
active: ispinesib -0.743

VKORC1 (UniProt Q9BQB6)
Chain of UniProt Q9BQB6 (Q9BQB6 whole entry, looked up): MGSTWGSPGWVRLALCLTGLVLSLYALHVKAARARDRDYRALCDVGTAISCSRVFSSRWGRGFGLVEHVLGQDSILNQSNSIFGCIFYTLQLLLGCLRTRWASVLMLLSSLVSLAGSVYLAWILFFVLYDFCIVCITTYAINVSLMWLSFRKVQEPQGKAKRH
inactive: [2] 0.012 | [3] -0.032 | duvelisib 0.153 | gandotinib -0.116 | tozasertib -0.027 | [4] 0.106 | doramapimod 0.033 | ispinesib -0.108
active: crizotinib 0.494

WARS1 (UniProt G3V339)
inactive: [1] -0.123

UBE2D1 (UniProt P51668)
inactive: [2] 0.062 | [3] -0.004 | duvelisib 0.054 | gandotinib 0.047 | tozasertib -0.048 | [4] 0.102 | ispinesib 0.056

WARS1 (UniProt G3V5U1)
inactive: [2] 0.092 | crizotinib 0.09 | [1] -0.282 | doramapimod -0.299

TOM1 (UniProt O60784)
Chain of UniProt O60784 (O60784 whole entry, looked up): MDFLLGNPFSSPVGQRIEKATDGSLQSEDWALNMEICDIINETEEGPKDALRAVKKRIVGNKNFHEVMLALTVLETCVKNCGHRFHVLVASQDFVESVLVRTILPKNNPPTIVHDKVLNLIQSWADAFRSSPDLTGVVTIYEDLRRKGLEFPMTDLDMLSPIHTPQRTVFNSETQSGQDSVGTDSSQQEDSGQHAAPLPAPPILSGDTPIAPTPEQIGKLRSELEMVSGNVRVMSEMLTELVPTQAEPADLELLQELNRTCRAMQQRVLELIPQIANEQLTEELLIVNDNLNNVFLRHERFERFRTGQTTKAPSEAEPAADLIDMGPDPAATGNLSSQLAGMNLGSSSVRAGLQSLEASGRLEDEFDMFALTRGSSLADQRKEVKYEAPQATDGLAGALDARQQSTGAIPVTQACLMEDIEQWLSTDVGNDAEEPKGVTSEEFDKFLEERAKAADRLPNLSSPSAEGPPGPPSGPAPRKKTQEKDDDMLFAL
inactive: [2] -0.04 | crizotinib -0.054 | [1] -0.05 | gandotinib -0.018 | tozasertib 0.044 | doramapimod 0.052

ULBP1 (UniProt Q9BZM6)
Chain of UniProt Q9BZM6 (Q9BZM6 whole entry, looked up): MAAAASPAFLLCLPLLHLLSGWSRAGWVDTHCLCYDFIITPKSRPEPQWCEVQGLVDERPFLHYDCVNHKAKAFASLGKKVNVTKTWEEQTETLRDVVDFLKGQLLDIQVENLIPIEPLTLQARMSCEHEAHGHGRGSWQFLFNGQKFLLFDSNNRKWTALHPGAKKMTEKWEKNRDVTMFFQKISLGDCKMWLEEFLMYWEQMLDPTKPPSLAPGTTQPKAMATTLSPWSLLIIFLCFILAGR
inactive: [2] 0.188 | [1] 0.192 | [3] 0.156 | duvelisib -0.024 | tozasertib 0.044 | [4] 0.014 | ispinesib 0.011

UFM1 isoform 2 (UniProt P61960)
inactive: [2] -0.009 | [1] -0.065 | [3] -0.157 | duvelisib -0.004 | gandotinib -0.066 | tozasertib -0.042 | [4] 0.063

TMEM8A (UniProt Q9HCN3)
Chain of UniProt Q9HCN3 (Q9HCN3 whole entry, looked up): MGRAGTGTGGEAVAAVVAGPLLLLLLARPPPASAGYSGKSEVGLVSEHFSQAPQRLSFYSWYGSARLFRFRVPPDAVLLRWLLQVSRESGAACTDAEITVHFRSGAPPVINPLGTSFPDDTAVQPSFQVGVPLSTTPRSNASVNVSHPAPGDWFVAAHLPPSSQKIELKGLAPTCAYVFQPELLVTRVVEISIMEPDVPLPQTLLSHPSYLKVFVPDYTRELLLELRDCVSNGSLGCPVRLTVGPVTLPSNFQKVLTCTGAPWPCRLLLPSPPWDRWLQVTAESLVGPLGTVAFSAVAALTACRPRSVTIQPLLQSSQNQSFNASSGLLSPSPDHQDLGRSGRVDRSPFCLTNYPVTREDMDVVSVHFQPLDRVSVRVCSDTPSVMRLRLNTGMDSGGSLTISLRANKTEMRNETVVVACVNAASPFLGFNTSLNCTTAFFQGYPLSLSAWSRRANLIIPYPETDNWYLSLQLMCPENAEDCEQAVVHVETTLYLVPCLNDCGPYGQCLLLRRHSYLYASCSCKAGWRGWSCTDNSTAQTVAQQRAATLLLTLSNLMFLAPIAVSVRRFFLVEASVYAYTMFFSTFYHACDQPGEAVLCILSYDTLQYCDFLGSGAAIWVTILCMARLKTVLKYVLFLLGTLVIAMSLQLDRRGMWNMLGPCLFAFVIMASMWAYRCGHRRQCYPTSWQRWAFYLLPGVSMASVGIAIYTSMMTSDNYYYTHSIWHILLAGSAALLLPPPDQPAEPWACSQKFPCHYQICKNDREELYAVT
inactive: [2] 0.425 | [3] 0.049 | duvelisib 0.394 | gandotinib 0.014 | tozasertib -0.026 | [4] -0.095 | ispinesib -0.065

TXNL4B (UniProt Q9NX01)
inactive: [2] 0.22 | crizotinib 0.309 | [3] 0.008 | duvelisib 0.083 | gandotinib -0.024 | tozasertib 0.07 | [4] 0.054 | doramapimod 0.037 | ispinesib -0.017

TRIM5 (UniProt Q9C035)
active: ispinesib -0.821
inactive: [2] -0.032 | [1] 0.037 | [3] 0.148 | duvelisib -0.109 | tozasertib -0.096 | [4] -0.127
